Measurements from PubChem BioAssay (Tox21).
Values joined by “and” are separate entries in the source; they are usually repeats but may differ in a detail not shown here. Equal entries are not always repeated. Records with an inconclusive call do not appear. A call without a number means that no potency is given here. The source holds several records for some structures; these can differ, active in one and inactive in another. Active and inactive are the calls of the source. Unless noted, the call rests on the fitted dose curve.

Tests used:
[1] = Nuclear factor erythroid 2-related factor 2/antioxidant responsive element (Nrf2/ARE) small molecule agonists: qHTS cell viability counter screen in human keratinocytes (AID 1919968; active means well fitted curve in the direction sought with a large enough effect in the repeat runs; an effect the other way counts as inactive or inconclusive; further: nearly all actives have a fitted effect of over 55% in size; further: potency means the concentration at half of the fitted maximal effect)
How it was run: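 Cytotoxicity was multiplexed with the Nrf2/ARE luciferase assay in the same wells. Stably transfected HaCaT keratinocytes were treated with test compounds for 23 h at 37 C. Cell viability was then measured by CellTiter-Fluor fluorescence.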

[2] = Nuclear factor erythroid 2-related factor 2/antioxidant responsive element (Nrf2/ARE) small molecule agonists: luciferase reporter gene qHTS assay in human keratinocytes (AID 1919969); further: nearly all actives have a fitted effect of over 35% in size; further: potency means the concentration at half of the fitted maximal effect
[3] = G protein-coupled receptor (GPCR) small molecule agonists, calcium flux assay: HEK293 wild type cell line counter screen (AID 1920065)
How it was run: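 Seed cells, incubate 18 h (37 C, 5% CO2); add calcium dye, 1 h at 37 C; pin-transfer compounds, ATP control or DMSO; read fluorescence 480/540 nm each second for 3 min.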

[4] = p53 small molecule agonists, cell-based qHTS assay with human liver microsomes (AID 1963577)
How it was run: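 p53RE-bla cells, 4,000/well, compound added after 5 h, with human liver microsomes 0.5 mg/mL and NADPH 0.5 mg/mL final; 16 h at 37 C, then LiveBLAzer 2 h RT, fluorescence.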

[5] = p53 small molecule agonists, cell-based qHTS assay with rat liver microsomes (AID 1963578)
How it was run: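 p53RE-bla cells, 4,000/well, pre-incubated 5 h, then given compounds plus rat liver microsomes (0.5 mg/mL final) and NADPH (0.5 mg/mL final). Incubation 16 h at 37 C; beta-lactamase reporter read by LiveBLAzer fluorescence after 2 h at room temperature.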

[6] = p53 small molecule agonists, cell-based qHTS assay with human liver microsomes: qHTS cell viability counter screen (AID 1963579); further: nearly all actives have a fitted effect of over 45% in size; further: potency means the concentration at half of the fitted maximal effect
How it was run: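 p53RE-bla cells, 4,000/well, dosed 5 hours after plating, with human liver microsomes (0.5 mg/mL final) plus NADPH (0.5 mg/mL final), 16 hours at 37 C. Viability read as CellTiter-Glo luminescence after 30 min at room temperature.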

[7] = p53 small molecule agonists, cell-based qHTS assay with rat liver microsomes: qHTS cell viability counter screen (AID 1963580); further: nearly all actives have a fitted effect of over 45% in size; further: potency means the concentration at half of the fitted maximal effect
How it was run: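 Cytotoxicity counter screen: intracellular ATP measured by CellTiter-Glo luminescence in the same wells as the beta-lactamase reporter read, on HCT-116 p53RE-bla cells exposed 16 h at 37 C to compounds with rat liver microsomes and NADPH, each 0.5 mg/mL final.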

[8] = p53 small molecule agonists, cell-based qHTS assay: qHTS cell viability counter screen (AID 1963581); further: nearly all actives have a fitted effect of over 45% in size
How it was run: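 Viability was counter-screened in parallel with the p53 agonist reporter by measuring intracellular ATP luminescence in the same HCT-116 p53RE-bla wells after 16 h compound treatment at 37 C.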

[9] = p53 small molecule agonists, cell-based qHTS assay (AID 1963582; active means well fitted activation curve with a large enough effect in the signal ratio in the repeat runs, not every such curve was filed as active; the % refers to the signal ratio; further: potency means the concentration at half of the fitted maximal effect)
How it was run: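 Cells carrying a p53-responsive bla reporter are treated with test compounds for 16 h at 37 C; beta-lactamase activity is then detected with LiveBLAzer B/G FRET substrate after 2 h at room temperature.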

[10] = cAMP Responsive Elements (CRE) small molecule antagonists, cell-based qHTS assay (AID 1963591; active means well fitted inhibition curve with a large enough effect in the signal ratio in the repeat runs, not every such curve was filed as active; the % refers to the signal ratio)
How it was run: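 Cells (CRE-bla HEK 293T, DMEM with 10% dialyzed FBS and 25 mM HEPES) are seeded and incubated 18 h. Compounds are added with NKH477 agonist at 0.25 uM final for 3 h, then FRET substrate for 2 h.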

[11] = biological target: Beta-2 adrenergic receptor (Homo sapiens) (UniProt P07550); test: Adrenergic beta2 receptor (ADRB2) small molecule antagonists, cell-based qHTS assay (AID 1963592); further: series mostly up to about 92 µM; nearly all actives have a fitted effect of over 50% in size
How it was run: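 Assay format: CHO-ADRB2 cells, 18-20hr seeding at 37C/5% CO2, then compound plus 1nM isoproterenol agonist mix for 0.5hr RT. Homogeneous time-resolved fluorescence cAMP detection after 1hr, expressed as 665/615 nm ratio.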

[12] = biological target: D(2) dopamine receptor (Homo sapiens) (UniProt P14416); test: Dopamine D2 receptor (DRD2) small molecule agonists, cell-based qHTS assay (AID 1963594); further: nearly all actives have a fitted effect of over 35% in size
How it was run: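 HEK293 cells stably expressing human DRD2, pre-treated with PDE inhibitor Ro20-1724 (0.1 mM final) and compound 10 min at room temperature, then stimulated with NKH477 (200nM […]) for 30 min. cAMP read by HTRF (665/620 nm).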

[13] = biological target: 5-hydroxytryptamine receptor 2A (Homo sapiens) (UniProt P28223); test: 5-hydroxytryptamine receptor 2A (HTR2A) small molecule antagonists, cell-based qHTS assay (AID 1963586); further: nearly all actives have a fitted effect of over 45% in size
How it was run: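 CHO cells stably expressing human HTR2A were plated for 18 h at 37 C, then loaded with calcium dye for 1 h. Compounds were preincubated 5 min at room temperature before DOI (4 nM solution) was added. Kinetic fluorescence was read for 3 min.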

[14] = biological target: 5-hydroxytryptamine receptor 2A (Homo sapiens) (UniProt P28223); test: 5-hydroxytryptamine receptor 2A (HTR2A) small molecule agonists, cell-based qHTS assay (AID 1963587); further: nearly all actives have a fitted effect of over 30% in size
How it was run: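 CHO cells stably expressing human HTR2A, plated 18 h, loaded with calcium dye 1 h at 37 C. Agonist mode: compounds added and intracellular calcium fluorescence recorded kinetically for 2 min at 1 sec intervals.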

[15] = biological target: Muscarinic acetylcholine receptor M1 (Homo sapiens) (UniProt P11229); test: Cholinergic receptor muscarinic 1 (CHRM1) small molecule antagonists, cell-based qHTS assay (AID 1963588); further: nearly all actives have a fitted effect of over 40% in size; further: potency means the concentration at half of the fitted maximal effect
How it was run: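 Compounds were tested at 15 concentrations in three independent runs. Dye-loaded CHRM1-CHO cells were exposed 5 min at room temperature before stimulation by acetylcholine added at 50nM. Intracellular calcium was read kinetically on FDSS for 3 min.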

[16] = biological target: Muscarinic acetylcholine receptor M1 (Homo sapiens) (UniProt P11229); test: Cholinergic receptor muscarinic 1 (CHRM1) small molecule agonists, cell-based qHTS assay (AID 1963589); further: nearly all actives have a fitted effect of over 35% in size
How it was run: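 Cells were plated and incubated 18 h at 37 C/5% CO2, loaded with calcium dye for 1 h at 37 C, then treated with compounds in DMSO. Fluorescence was recorded kinetically at 1 sec intervals.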

[17] = cAMP Responsive Elements (CRE) small molecule agonists, cell-based qHTS assay (AID 1963590); further: potency means the concentration at half of the fitted maximal effect
How it was run: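 Cells carrying a CRE-driven beta-lactamase reporter (HEK 293T) are seeded, incubated overnight (18 h), and treated with test compounds for 3 h at 37 C; reporter activity is then detected with a FRET substrate after 2 h at room temperature.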

[18] = biological target: D(2) dopamine receptor (Homo sapiens) (UniProt P14416); test: Dopamine D2 receptor (DRD2) small molecule antagonists, cell-based qHTS assay (AID 1963595; active means well fitted inhibition curve with a large enough effect in the signal ratio in the repeat runs, with a control signal flat; the % refers to the signal ratio; further: potency means the concentration at half of the fitted maximal effect)
How it was run: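 DRD2-HEK293; 0.1 mM Ro20-1724; cpd 10 min RT; NKH477 200 nM + quinpirole 12 nM, 30 min RT; HTRF cAMP (cAMP-d2/anti-cAMP cryptate), 665/620 nm ratio after 1 h.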

[19] = biological target: Beta-2 adrenergic receptor (Homo sapiens) (UniProt P07550); test: Adrenergic beta2 receptor (ADRB2) small molecule agonists, cell-based qHTS assay (AID 1963593);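 further: CHO cells stably overexpressing human ADRB2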
How it was run: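 CHO cells stably over-expressing ADRB2 were plated overnight at 37C, then dosed with compounds plus a stimulation mix containing 100uM IBMX and 25uM Ro-20-1724 for 0.5hr at room temperature. cAMP was measured by HTRF competition, 1hr.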

[20] = biological target: KiSS-1 receptor (Homo sapiens) (UniProt Q969F8); test: Human kisspeptin (KISS1R) small molecule agonists, calcium flux assay in KISS1R-HEK293 cells (AID 1920064; active means well fitted curve in the direction sought with a large enough effect in the repeat runs; an effect the other way counts as inactive or inconclusive)
How it was run: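 Agonist activity is monitored as intracellular calcium rise in engineered HEK293 cells carrying human KISS1R. Cells are dye-loaded for 1 h at 37 C before compound addition, and fluorescence is recorded for 3 min.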

Chain of D(2) dopamine receptor (Homo sapiens) (P14416 whole entry, looked up): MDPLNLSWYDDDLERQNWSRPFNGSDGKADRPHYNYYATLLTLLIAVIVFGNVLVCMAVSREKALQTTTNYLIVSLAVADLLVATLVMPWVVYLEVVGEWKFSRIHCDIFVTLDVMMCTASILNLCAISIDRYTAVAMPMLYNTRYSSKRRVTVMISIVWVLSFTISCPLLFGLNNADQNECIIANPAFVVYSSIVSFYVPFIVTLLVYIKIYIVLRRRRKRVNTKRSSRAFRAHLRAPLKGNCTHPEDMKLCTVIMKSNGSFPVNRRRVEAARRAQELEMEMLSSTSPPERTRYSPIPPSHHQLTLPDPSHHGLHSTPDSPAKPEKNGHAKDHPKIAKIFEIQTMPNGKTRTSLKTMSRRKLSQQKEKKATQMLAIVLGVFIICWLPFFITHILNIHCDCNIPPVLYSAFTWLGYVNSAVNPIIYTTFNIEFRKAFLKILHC
Chain of Beta-2 adrenergic receptor (Homo sapiens) (P07550 whole entry, looked up): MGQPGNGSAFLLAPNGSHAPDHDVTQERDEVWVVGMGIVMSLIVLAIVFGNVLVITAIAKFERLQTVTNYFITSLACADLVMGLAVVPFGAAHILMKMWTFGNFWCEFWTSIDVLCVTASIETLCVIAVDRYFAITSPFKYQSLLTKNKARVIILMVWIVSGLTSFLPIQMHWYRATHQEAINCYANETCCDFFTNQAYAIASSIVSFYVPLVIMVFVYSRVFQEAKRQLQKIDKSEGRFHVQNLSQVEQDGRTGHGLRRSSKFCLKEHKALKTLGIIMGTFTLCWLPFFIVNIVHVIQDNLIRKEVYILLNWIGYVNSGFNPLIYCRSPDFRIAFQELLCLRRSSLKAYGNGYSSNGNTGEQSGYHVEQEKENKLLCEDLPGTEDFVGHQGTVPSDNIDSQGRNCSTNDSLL
Chain of Muscarinic acetylcholine receptor M1 (Homo sapiens) (P11229 whole entry, looked up): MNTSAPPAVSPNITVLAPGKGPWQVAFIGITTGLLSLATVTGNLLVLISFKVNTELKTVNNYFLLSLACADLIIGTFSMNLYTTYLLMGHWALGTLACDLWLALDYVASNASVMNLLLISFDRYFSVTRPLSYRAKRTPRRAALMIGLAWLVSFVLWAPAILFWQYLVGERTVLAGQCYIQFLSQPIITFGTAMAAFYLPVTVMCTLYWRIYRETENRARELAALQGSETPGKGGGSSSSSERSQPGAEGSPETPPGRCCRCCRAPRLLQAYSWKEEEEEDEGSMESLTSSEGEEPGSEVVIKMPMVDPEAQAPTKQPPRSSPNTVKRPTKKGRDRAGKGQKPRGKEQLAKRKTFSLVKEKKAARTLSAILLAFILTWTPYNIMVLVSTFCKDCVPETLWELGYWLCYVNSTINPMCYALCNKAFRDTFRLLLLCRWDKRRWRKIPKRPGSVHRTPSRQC
Chain of 5-hydroxytryptamine receptor 2A (Homo sapiens) (P28223 whole entry, looked up): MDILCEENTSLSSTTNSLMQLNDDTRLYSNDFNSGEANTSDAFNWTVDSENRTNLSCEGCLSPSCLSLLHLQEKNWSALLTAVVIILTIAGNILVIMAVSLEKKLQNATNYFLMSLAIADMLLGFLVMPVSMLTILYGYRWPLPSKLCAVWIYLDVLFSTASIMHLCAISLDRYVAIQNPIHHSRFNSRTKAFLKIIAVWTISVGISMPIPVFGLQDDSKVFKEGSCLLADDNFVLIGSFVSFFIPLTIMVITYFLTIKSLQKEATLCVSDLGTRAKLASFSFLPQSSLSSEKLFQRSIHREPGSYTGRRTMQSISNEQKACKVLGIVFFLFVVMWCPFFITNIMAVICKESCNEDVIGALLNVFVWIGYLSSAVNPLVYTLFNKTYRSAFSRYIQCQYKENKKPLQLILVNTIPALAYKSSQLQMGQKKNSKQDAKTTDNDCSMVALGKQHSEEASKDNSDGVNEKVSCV
Chain of KiSS-1 receptor (Homo sapiens) (Q969F8 whole entry, looked up): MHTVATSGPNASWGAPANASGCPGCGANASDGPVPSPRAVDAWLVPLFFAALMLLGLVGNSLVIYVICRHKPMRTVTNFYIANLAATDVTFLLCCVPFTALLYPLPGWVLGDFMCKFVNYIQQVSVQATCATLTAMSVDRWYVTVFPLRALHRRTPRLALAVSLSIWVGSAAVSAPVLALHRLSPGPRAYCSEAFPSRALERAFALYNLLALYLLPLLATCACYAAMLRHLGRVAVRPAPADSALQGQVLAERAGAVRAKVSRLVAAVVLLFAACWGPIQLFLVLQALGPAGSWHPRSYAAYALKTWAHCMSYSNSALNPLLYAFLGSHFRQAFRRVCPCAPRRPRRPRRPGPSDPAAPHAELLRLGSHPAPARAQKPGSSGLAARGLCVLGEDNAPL

Compound	Potency [1]	Potency [2]	Potency [3]	Potency [4]	Potency [5]	Potency [6]	Potency [7]	Potency [8]	Potency [9]	Potency [10]	Potency [11]	Potency [12]	Potency [13]	Potency [14]	Potency [15]	Potency [16]	Potency [17]	Potency [18]	Potency [19]	Potency [20]
Cc1oncc1C(=O)Nc1ccc(C(F)(F)F)cc1	inactive	27.3 µM (active) and inactive	inactive	inactive	inactive	20.4 µM (active) and inactive	20.4 µM (active)	inactive	inactive	inactive	inactive	inactive								
Oc1c(Cl)ccc(Cl)c1Cl	inactive	inactive	inactive	inactive	inactive	inactive	inactive	inactive	inactive	inactive	inactive	inactive	inactive	inactive	inactive	inactive	inactive	inactive		
CCOc1ccc(Cc2nccc3cc(OCC)c(OCC)cc23)cc1OCC	4.22 µM (active)	inactive	inactive	inactive	inactive	inactive	inactive	inactive	inactive	inactive	inactive	inactive	inactive	inactive		inactive	6.68 µM (active)			
OC[C@H]1O[C@@](CO)(O[C@H]2O[C@H](CO)[C@@H](O)[C@H](O)[C@H]2O)[C@@H](O)[C@@H]1O	inactive	inactive	inactive			inactive		inactive		inactive	inactive	inactive	inactive	inactive	inactive	inactive	inactive	inactive		
Cc1cc(OCCOCC[N+](C)(C)Cc2ccccc2)ccc1C(C)(C)CC(C)(C)C	21.6 µM (active) and 7.5 µM (active)	inactive	inactive			36.1 µM (active) and inactive	inactive				inactive	inactive			2.96 µM (active) and 2.59 µM (active)	inactive		38.3 µM (active)	inactive	
O=c1cccc[nH]1	inactive	inactive	inactive	inactive		inactive	inactive	inactive	inactive	inactive	inactive	inactive	inactive	inactive	inactive	inactive	inactive	inactive	inactive	
Fc1ccccc1-c1ccccc1	inactive	inactive	inactive		inactive	inactive	inactive		inactive	inactive	inactive	inactive	inactive	inactive	inactive	inactive	inactive	inactive		
CC(C)(C)C(=O)C(Oc1ccc(Cl)cc1)n1ccnc1 (configuration not stated)	inactive	inactive	inactive	inactive	inactive	inactive	inactive	inactive	inactive	inactive	inactive	inactive	inactive	inactive	inactive	inactive	inactive	inactive	inactive	inactive
C=C1C[C@]23C[C@@]1(O)CC[C@H]2[C@@]12C=C[C@H](O)[C@@](C)(C(=O)O1)[C@H]2[C@@H]3C(=O)O	inactive	inactive	inactive			inactive		inactive		inactive	inactive	inactive	inactive	inactive	inactive	inactive		inactive		
OC[C@H]1O[C@@H]2O[C@H]3[C@H](O)[C@@H](O)[C@@H](O[C@H]4[C@H](O)[C@@H](O)[C@@H](O[C@H]5[C@H](O)[C@@H](O)[C@@H](O[C@H]6[C@H](O)[C@@H](O)[C@@H](O[C@H]7[C@H](O)[C@@H](O)[C@@H](O[C@H]1[C@H](O)[C@H]2O)O[C@@H]7CO)O[C@@H]6CO)O[C@@H]5CO)O[C@@H]4CO)O[C@@H]3CO	inactive	inactive	inactive			inactive	inactive			inactive	inactive						inactive	inactive	inactive	
Cc1cccc2cccnc12	inactive	inactive	inactive	inactive		inactive	inactive	inactive	inactive	inactive	inactive	inactive	inactive	inactive	inactive	inactive	inactive	inactive		
Cc1cnccn1	inactive	inactive	inactive	inactive		inactive	inactive	inactive	inactive	inactive	inactive	inactive	inactive	inactive	inactive	inactive	inactive	inactive		
CCC(C)(C)CC	inactive	inactive	inactive	inactive	inactive	inactive	inactive	inactive	inactive	inactive	inactive	inactive	inactive	inactive	inactive	inactive	inactive	inactive	inactive	inactive
CCCCCCCCCCCCCCCCC	inactive	inactive	inactive	inactive		inactive	inactive	inactive	inactive	inactive	inactive	inactive	inactive	inactive	inactive	inactive	inactive	inactive	inactive	
C[C@@H]1CC(=O)NN=C1c1ccc(NN=C(C#N)C#N)cc1	11.9 µM (active) and 21.1 µM (active)	23.7 µM (active) and 26.6 µM (active)	inactive				inactive	inactive			inactive	inactive	inactive	inactive	inactive	inactive				
COC(=O)Nc1nc2ccc(Sc3ccccc3)cc2[nH]1	inactive	30.6 µM (active) and 3.35 µM (active)		inactive	inactive	inactive			0.363 µM (active)	inactive	inactive	inactive						inactive	inactive	
